Experimental data published in PubChem BioAssay (NCI).
About 83,000 compounds went through this panel and 20% of them were active in at least one assay; those are over-represented in the sample as a whole.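 A percent growth of 40 corresponds to 60% growth inhibition; 0 means no net growth; -100 means all cells died. Active threshold: below 10.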 The source made the active and inactive calls.

Key:
Test in all cases: NCI-60 one-dose screen, 48 h (100 = growth as untreated, 0 = no growth, -100 = all killed)
Conditions in all cases: 10 µM unless noted
[1] = system: SR leukemia
[2] = system: OVCAR-8 ovarian
[3] = system: OVCAR-5 ovarian
[4] = system: OVCAR-4 ovarian
[5] = system: SK-OV-3 ovarian
[6] = system: IGROV1 ovarian
[7] = system: HS 578T breast
[8] = system: NCI/ADR-RES ovarian
[9] = system: OVCAR-3 ovarian

Measured: growth

N/C(=N\c1nc2ccc([N+](=O)[O-])cc2s1)C(Cl)(Cl)Cl
inactive: [1] 57.7% | [2] 73.5% | [3] 84.1% | [4] 67.9% | [5] 82.6% | [6] 65.1% | [7] 79.9% | [8] 73.4%

CC(C)(C)CC(C)(C)n1nnnc1C(Nc1ccccc1)c1cc2cccc3ccc4cccc1c4c32 (configuration not stated)
inactive: [1] 82.3% | [2] 86.4% | [3] 85.3% | [4] 82.7% | [5] 87.1% | [6] 92.6% | [7] 90.3% | [8] 81.7%

COc1ccc(Oc2ccc(C3CC(c4cc(OC)c(OC)c(OC)c4)=NN3C(C)=O)cc2)cc1 (configuration not stated)
inactive: [1] 35.7% | [2] 30.3% | [3] 50.2% | [4] 18% | [5] 50.9% | [6] 19.7% | [7] 51.3% | [8] 19.8%

NC(N)=NS(=O)(=O)c1ccc(N=NC2C(=O)NN(c3ccccc3)C2=O)cc1 (configuration not stated)
inactive: [1] 109% | [2] 104% | [3] 101% | [4] 104% | [5] 112% | [6] 103% | [7] 89% | [8] 99.9%

COc1ccc(-c2nc(SCCC(C)C)nc(N/N=C\c3ccc(O)cc3)c2C#N)cc1
inactive: [1] 25.5% | [2] 47.6% | [3] 101% | [4] 74.9% | [5] 109% | [6] 68.5% | [7] 67% | [8] 55.1%

Cc1cc(O)c(=O)cc2c1C[C@H]1CC(C)(C)/C=C/C[C@]3(C)Oc4cc(=O)c(O)cc(C)c4C[C@H]3C[C@H](O)[C@@]1(C)O2
active: [1] 4.18% | [2] 2.98% | [4] 9.74% | [5] -14.3% | [6] 6.73% | [8] 1.38%
inactive: [3] 26.9% | [7] 18.7%

CCOC(=O)c1c(Nc2ccccc2)nn2c(-c3ccc(OC)c(OC)c3)ccnc12
inactive: [1] 23.6% | [2] 50.5% | [3] 84.7% | [4] 72.4% | [5] 72% | [6] 102% | [7] 49.4% | [8] 48.9%

CC(=O)Nc1ccc(NC(=O)Nc2cccc(-c3nc(-c4ccc(NC(=O)c5cccnc5)cc4Cl)no3)c2)cc1C(F)(F)F
active: [1] -25.1% | [2] -9.07% | [3] -49.4% | [4] -53.7% | [5] -57.9% | [6] -54% | [7] -22.9%
inactive: [8] 69.2%

C#C[C@]1(O)CC[C@H]2[C@@H]3CC=C4c5sc(-c6cccc(F)c6)nc5CC[C@]4(C)[C@H]3CC[C@@]21C
inactive: [1] 76.4% | [2] 96.8% | [3] 83.2% | [4] 110% | [5] 92.7% | [6] 97.2% | [7] 68.7%

CC1CCc2c(sc3nc(SCC(=O)N/N=C/c4ccc(Cl)cc4)n(-c4ccccc4)c(=O)c23)C1 (configuration not stated)
inactive: [1] 96% | [2] 96.7% | [3] 99.4% | [4] 99.4% | [5] 97.9% | [6] 100% | [7] 82.2% | [8] 97.2%

N#C/C(=C\c1ccc(N2CCCCC2)cc1)C(=O)Nc1sc2c(c1C#N)CCC2
inactive: [1] 97.6% | [2] 99.8% | [3] 93.7% | [4] 84.5% | [5] 96.6% | [6] 102% | [7] 99.3% | [8] 95.7%

CC(=O)Nc1ccc(NC(=O)Nc2cccc(-c3nc(-c4ccc(NC(=O)c5cccs5)cc4Cl)no3)c2)cc1C(F)(F)F
active: [1] -7.39% | [2] -15.8% | [3] -37.9% | [4] -94.5% | [5] -66% | [6] -57.6% | [9] -63.4% | [7] -28.3%
inactive: [8] 55.5%

O=C(C[n+]1ccnc2ccccc21)c1ccc(O)c(O)c1
active: [1] 7.3%
inactive: [2] 48.4% | [3] 70.5% | [4] 46.6% | [5] 112% | [6] 51.4% | [9] 21.7% | [7] 94.4% | [8] 57.2%

CC(=O)Nc1nc2c(s1)C1=CC[C@H]3[C@@H]4CC[C@H](C(C)=O)[C@@]4(C)CC[C@@H]3[C@@]1(C)CC2
inactive: [1] 59.4% | [2] 78.6% | [3] 80.6% | [4] 80.5% | [5] 59.9% | [6] 99.1% | [9] 74.8% | [7] 33.8% | [8] 81.6%

Cn1cc2c(c1)-c1c(sc3nc(-c4ccc(NC(=O)Nc5cc(C(C)(C)C)on5)cc4)cn13)CC2
active: [1] 9.8% | [7] -0.139%
inactive: [2] 53.8% | [3] 74.8% | [4] 57.7% | [5] 49.3% | [6] 66.7% | [8] 52.8%
